Assay outcomes deposited in PubChem BioAssay by Center for Chemical Genomics, University of Michigan.
In the library only some 0.86% were active in any assay of this set; here they are far more common.
TAR Tat displ: HIV-1 TAR-Tat binding disruption. HIV-1 TAR RNA, Tat peptide displacement FRET; hits give high values. z-score (no concentration beside the values). 100,000 tested, 0.6% active; active means z-score of 3 or more in at least 2 runs
CDC25B CDK2 inh: human CDC25B-CDK2/CyclinA binding inhibition. P30305+P24941. HTRF CDC25B-CDK2/CyclinA binding, anti-His/anti-Flag; hits give high values. z-score (no concentration beside the values). 94,000 tested, 0.72% active; in the data active means z-score above about 3.2
An asterisk follows results filed as active; . = no result given.

SMILES | TAR Tat displ | CDC25B CDK2 inh
O=C(NCc1ccccc1)Nc1ccc2snnc2c1 | 1.1 | 11*
C[C@@H]1O[C@@H](OC[C@H]2O[C@@H](Oc3c(-c4ccc(O)c(O)c4)oc4cc(O)cc(O)c4c3=O)[C@H](O)[C@@H](O)[C@@H]2O)[C@H](O)[C@H](O)[C@H]1O | 11* | .
Cc1ccc(-c2cnnc(-n3nc(C)c4c3NC(=O)CC4c3ccccc3C)n2)cc1 (centres undefined) | 0.76 | -1
O=C1C2C(c3ccccc3)OC3(C(=O)c4ccccc4C3=O)C2C(=O)N1c1ccc(F)c(Cl)c1 (centres undefined) | 1.4 | 0.7
COC(=O)C1=C(N)Oc2ccccc2C1C(C#N)C#N (centres undefined) | . | 19*
O=C1Nc2ccc(S(=O)(=O)NCc3ccccc3)cc2C1=O | 6.2* | .
Cn1cnc(S(=O)(=O)NCc2ccc(F)cc2)c1 | 2.2 | .
Cc1c(C(=O)O)sc2ncnc(NC3CC3)c12 | 0.22 | .
Cc1nc2sc(C(c3cccc(Cl)c3)N3CCC4(CC3)OCCO4)c(O)n2n1 (centres undefined) | . | -1.8
Cc1c(S(=O)(=O)c2ccc(C(C)(C)C)cc2)nnn1-c1cccc(F)c1 | -0.04 | -0.03
Cc1c(C(=O)O)sc2ncnc(N3CCN(c4ccccc4)CC3)c12 | 29* | .
CC(=O)Nc1c2n(c3ccc(F)cc13)CC(C)(C(=O)NC1CCCCC1)N(C(C)C)C2=O (centres undefined) | 18* | .
O=C(COc1ccccc1)Nc1nn2c(-c3ccco3)nnc2s1 | 32* | 0.26
O=C1c2cccnc2C(Nc2ccccc2F)N1c1ccccc1 (centres undefined) | 1.6 | .
Cc1cccc(Nc2nc(-c3ccncc3)cs2)n1 | 2.5 | -0.7
CCOc1ccc(Nc2ncnc3sc(C(=O)O)c(C)c23)cc1 | 4.7* | .
Clc1ccc(CN2CCN(C3CCCCCC3)CC2)cc1 | . | -0.99
Cn1c(O)c(C=NCC(=O)NC(Cc2c[nH]c3ccccc23)C(=O)O)c(=O)n(C)c1=O (centres undefined) | . | -2.8
CCOC(=O)c1c(N)n(CCc2ccccc2)c2nc3ccccc3nc12 | 0.65 | 0.32
Cc1cccc(-c2nc3sc(C)cc3c(=O)o2)c1 | 1.3 | 7.6*
CN1C(=O)CSc2ccc(NC(=O)NCc3cccnc3)cc21 | 0.5 | 4.8*
N#Cc1c(SCC(=O)Nc2cccc(F)c2)nc2c(c1-c1ccco1)CCCC2 | . | -1.7
COc1cc(C2Nc3cccc4cccc(c34)N2)cc(OC)c1OC | . | -1.4
Fc1ccc(C2Nc3cccc4cccc(c34)N2)cc1 | 13* | -1.3
Cc1ccc(OC(=O)c2nc(S(C)(=O)=O)ncc2Cl)cc1C | 2.9 | -2.1
SMILES | TAR Tat displ | CDC25B CDK2 inh
CCN(CC)CCNC(=O)C1CCN(c2nn3c(=O)cc(C)nc3s2)CC1 | . | -1.4
O=c1cc(-c2ccc(O)c(O)c2)oc2cc(O)cc(O)c12 | 33* | .
O=C(NC1CC1)c1cnc2sc(N3CCOCC3)nn2c1=O | -0.57 | .
CCc1nnc(SCC(=O)N(C)C2CCCCC2)c2cc3sccc3n12 | 3.4 | .
O=C(Nc1ccc(Cl)cc1)N1CCC(n2c(CC3CCCC3)nc3cccnc32)CC1 | 0.16 | .
Cn1c(=O)c2c(nc(CN3CCC(Cc4ccccc4)CC3)n2Cc2ccccc2)n(C)c1=O | -0.55 | -1.1
COc1ccc(OC)c(NC(=O)C(C)Sc2nnc(-c3ccoc3C)o2)c1 (centres undefined) | 2.1 | 12*
Cc1cc(Nc2cccc3c2CCCC3)n2nc(-c3ccco3)nc2n1 | -1.2 | .
CCCc1nn2c(=O)cc(COc3cc(C)ccc3C)nc2s1 | 0.21 | 0
O=C(O)C1CCCN1c1ncc(Cl)cc1[N+](=O)[O-] (centres undefined) | -13 | .
CCc1ccc(N2CSC3=C(C#N)C(c4cccs4)CC(=O)N3C2)cc1 (centres undefined) | -1.8 | 6.2*
Cn1c(=O)c(-c2nnc(N)o2)nc2ccccc21 | 1.9 | .
CC(C)(C)c1ccc(-c2nnc(SCC(=O)O)n2Cc2ccccc2)cc1 | 0.09 | -1.2
O=C(CSc1nc(-c2ccc(Cl)cc2)nc2cc(=O)[nH]n12)Nc1ccccc1 | 17 | .
O=c1cc(-c2ccccc2)[nH]c(=S)[nH]1 | . | -1.1
COCCn1c2c(c(=O)[nH]c1=O)C(c1ccc(SC)cc1)C1=C(N2)c2ccccc2C1=O (centres undefined) | -1.5 | -2.5
O=c1c2nnn(Cc3ccc(Cl)cc3)c2ncn1Cc1cccc(F)c1 | 0.94 | -0.08
O=C(CCc1nnc2c(=O)n(-c3cccc(F)c3)ccn12)N1CCN(c2ccc(F)cc2)CC1 | 0.97 | .
COc1ccc2ccccc2c1C1CC(=O)N2CN(c3ccc(F)cc3)CSC2=C1C#N (centres undefined) | 0.3 | 2.6
CCCOC(=O)c1cc(O)c(O)c(O)c1 | 26* | .
COc1cc(-c2oc3cc(O)cc(O)c3c(=O)c2O[C@@H]2O[C@H](CO)[C@@H](O)[C@H](O)[C@H]2O)ccc1O | 0.39 | .
CCOc1cc(CNc2ccc3[nH]c(=O)[nH]c3c2)cc(Cl)c1OCC | -2.6 | 7.7*
CCOc1ccc2ncc(S(=O)(=O)c3ccc(C)cc3)c(N3CCCC3)c2c1 | 0.15 | 5.2*
COc1ccc(C2Nc3cccc4cccc(c34)N2)cc1Br | 26* | 1.5
CCCNC(=O)CCCn1nc(C)c2sc3ccccc3c2c1=O | 2.1 | -1.8
SMILES | TAR Tat displ | CDC25B CDK2 inh
Cc1ccc(CNC(=O)C2=Cc3sc(C)c(C)c3CS2)cc1 | 0.81 | .
Cc1ccccc1N1CSC2=C(C#N)C(c3ccc(Cl)cc3)CC(=O)N2C1 (centres undefined) | -2.6 | 2
O=c1c(NCCc2ccc(Cl)cc2)c(-c2ccc(Cl)cc2)c1=O | -1.6 | .
C=CCNc1sc(S(=O)(=O)CC)nc1S(=O)(=O)c1ccc(Cl)cc1 | 0.76 | -0.45
CCCNC(=O)C1CCCN(c2nn3c(=O)c4c(nc3s2)CCCC4)C1 (centres undefined) | 0.88 | .
COc1cc2c(NC3CCN(C(C)C)CC3)nc(C3CCCCC3)nc2cc1OCCCN1CCCC1 | 0.21 | .
O=C(Nc1cccnc1)c1ccc2cccc(O)c2n1 | 6.4* | .
Cc1ccc(C)c(OCc2nnc(SCc3cc(=O)c4cc(Cl)ccc4[nH]3)n2C)c1 | -0.1 | .
O=c1cc(CSc2nc(NCc3ccc4c(c3)OCO4)c3ccccc3n2)nc2ccccn12 | . | -2.2
CC(=O)OC[C@H]1O[C@@H](OCc2ccccc2)[C@H](OC(C)=O)[C@@H](OC(C)=O)[C@@H]1OC(C)=O | . | -0.63
CC(=O)Nc1ccc(S(=O)(=O)Nc2cccc(C(=O)Nc3ccccc3C(=O)O)c2)cc1 | . | -2.6
COc1ccc(Nc2nc(-c3ccccn3)cs2)cc1 | 1.6 | -1.8
COc1cc(CNCCSc2nnnn2C)cc(Br)c1OCc1ccc(F)cc1 | 1.5 | 1.4
COc1ccc(-c2nc3c4nsnc4ccc3n2C)cc1Br | 1.5 | 1.6
Cc1nc2sccn2c(=O)c1NC(=O)c1ccco1 | 1.4 | .
CC1CC(=O)Nc2cc(S(=O)(=O)NC3CCCCC3)ccc2S1 (centres undefined) | 1.1 | .
COc1ccc(C2CC(=O)N3CN(CCc4ccccc4)CSC3=C2C#N)cc1OC (centres undefined) | 0.76 | -1.4
Cc1ccc2occ(CC(=O)N(Cc3cccs3)C3CCS(=O)(=O)C3)c2c1 (centres undefined) | 0.99 | -3.4
Cc1nc2c(c(Nc3cc(Cl)ccc3C)n1)CCC2 | 0.49 | -0.03
CCCc1ccc(-c2ccc(C(N)=O)cc2)cc1 | . | -1.1
CCC[B-]1(CCC)OC(Nc2ccc3ccccc3c2)=Nc2scc[n+]21 | . | 4.2*
Nc1c(C(=O)Nc2ccc(F)cc2)sc2nc(-c3ccncc3)ccc12 | 11* | -0.18
CCOc1cc(C2C3=C(CCCC3=O)N(C)C3=C2C(=O)CCC3)cc(Cl)c1O | 0.39 | -0.94
O=C(O)CCCNc1cc(N2CCN(C3CCCCC3)CC2)c2noc3c2c1C(=O)c1ccccc1-3 | -3.4 | 13*
COc1ccc(NC(=O)Cn2nc3c(cc2=O)CCC3)cc1Cl | 13* | 0.37
CN(C)CCCNc1cc(N2CCN(c3ccccn3)CC2)c2noc3c2c1C(=O)c1ccccc1-3 | 7.2* | 1.2
CSc1ccc(CCNC(=O)CSc2ccsc2[N+](=O)[O-])cc1 | 0.24 | -0.52
